Only some compounds are listed: those with a hit (about 2.9% of all), similar ones and a draw of the others.
PLC-beta3 inh: inhibitors of human phospholipase C beta3; Q01970; Purified PLC-beta3, fluorogenic substrate, fluorescence; inhibition, % at 12.2 µM; 370,000 compounds, 0.18% hits; AID 720704;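 note: 0% = median of compound wells on plate and 100% = full blocker control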
KLK7 zymogen act: proKLK7 (human) activation, primary screen. P49862. purified proKLK7, EDANS-DABCYL substrate fluorescence; 100% is mature enzyme control, 0% vehicle. activation, % at 7 µM. 370,000 compounds, 0.9% hits. AID 652039;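 active = activation above the mean of all tested compounds plus 3 SD, computed per campaign excluding outliers beyond control limits, cut at about 13% in these data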
Target sequence (P49862 whole entry, looked up): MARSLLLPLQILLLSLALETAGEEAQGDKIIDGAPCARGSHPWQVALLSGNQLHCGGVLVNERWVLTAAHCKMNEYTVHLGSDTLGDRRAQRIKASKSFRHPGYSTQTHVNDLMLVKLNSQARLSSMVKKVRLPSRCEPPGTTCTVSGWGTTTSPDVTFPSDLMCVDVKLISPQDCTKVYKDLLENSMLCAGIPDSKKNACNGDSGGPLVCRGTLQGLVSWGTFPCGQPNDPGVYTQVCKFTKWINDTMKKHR
ADAM17 inh: ADAM17 inhibition, QFRET primary screen | P78536 | recombinant ADAM17, EDANS/DABCYL FRET peptide cleavage | inhibition, % at 6.95 µM | 370,000 compounds, 0.83% hits | AID 720648;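 active = inhibition above the mean of compounds lying between control limits plus 3 SD, set per campaign, cut at about 8.5% in these data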;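 note: 0% = DMSO-only wells as the low control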
ADAM10 inh: ADAM10 inhibition, QFRET primary screen. recombinant ADAM10, EDANS/DABCYL FRET peptide cleavage, 3 h. AID 720582. 370,000 compounds, 0.62% hits. O14672. inhibition, % at 7 µM;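 active = inhibition above a per-campaign cutoff equal to the mean of compounds falling between control-based bounds plus 3 SD, cut at about 20% in these data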;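 note: 0% = DMSO wells while the 100% control is not disclosed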
PLCg1 inh: inhibitors of human phospholipase C gamma1 | purified PLC-gamma1, fluorogenic substrate, fluorescence | 370,000 compounds, 0.84% hits | inhibition, % at 12.2 µM | P19174; in the data active = inhibition above about 9.5%
PLCg1 ctr: PLC-gamma1 inhibition, counter-screen for PLC-beta3 hits; shares compounds with PLCg1 inh; purified PLC-gamma1, fluorogenic substrate, fluorescence; inhibition, % at 12.3 µM; 3,300 compounds, 3.1% hits; in the data active = inhibition above about 9.5%
PLCbeta3 conf: human PLC-beta3 inhibition, confirmation; shares compounds with PLCg1 inh; purified PLC-beta3, fluorogenic substrate fluorescence; 3,300 compounds, 1% hits; inhibition, % at 12.3 µM
* hit, by the source's call; i = inactive; nt = not tested or not shown. Cut-off read from the data, not from the text of the source, unless noted: active = inhibition above about 11%; inactive = the rest.

SMILES	PLC-beta3 inh	KLK7 zymogen act	ADAM17 inh	ADAM10 inh	PLCg1 inh	PLCg1 ctr	PLCbeta3 conf
Cc1ccc(CN2C3CCCC2CC(NC(=O)c2ccc(C)cc2)C3)cc1 (stereo unspecified)	-2	0	-4	-15	1	nt	nt
COC(=O)c1c(N)sc2c1CC(C)(C)OC2	1	1	-3	-1	11*	-8	-6
CC(C)N(Cc1nc(-c2ccccc2)no1)C(=O)CN(C)S(=O)(=O)c1ccccc1	6	-1	-3	5	9.6*	8	0
COc1ccc(/C=C2\CCC(C3CCCC3)C2=O)cc1 (stereo unspecified)	-5	0	-2	-12	10.0*	2	4
O=C1NC[C@H](Cc2ccc(O)cc2)N(C[C@@H]2CCCN2C[C@H](Cc2ccccc2)N2C[C@H](Cc3ccccc3)N(CC3CCCCCC3)C(=O)C2=O)C1=O	4	0	2	0	2	nt	nt
CC1CN(C(=O)C2CC2)C(C)CN1C(=O)C1CC1 (stereo unspecified)	3	-1	-7	1	3	nt	nt
Cc1nnc(N/N=C/c2ccc([N+](=O)[O-])cc2)n1N	9	0	-4	4	20*	8	8
O=C(NC(=S)NCC1CCCO1)c1cccc([N+](=O)[O-])c1 (stereo unspecified)	12*	0	2	5	9.6*	-1	2
CCCCNCCCOc1cc(Cl)ccc1Cl	11*	0	8	4	7	-5	1
CCc1cccc(NC(=O)CN(c2ccc(OC)cc2)S(=O)(=O)c2c(C)n[nH]c2C)c1	11*	0	4	5	14*	16*	13*
COc1ccccc1/C=C/C(=O)OCCN1C(=O)c2ccccc2C1=O	-4	0	3	-9	11*	-14	-12
O=C(NCC(=O)N1CCc2ccccc2C1)c1ccc(Cl)cc1Cl	2	0	7	-1	12*	-8	-3
COc1ccccc1NC(=O)c1sc2ncn(CC(=O)Nc3ccccc3)c(=O)c2c1C	-10	0	-2	-4	-7	nt	nt
CC(C)(C)NC(=O)C(c1cccs1)N(Cc1cccs1)C(=O)c1csnn1 (stereo unspecified)	0	0	-3	-7	0	nt	nt
CCOc1ccc(CCNC(=O)CCn2cccc2)cc1OCC	5	0	8	2	11*	-3	2
CCc1ccc(OCCOCC(O)CN(CCO)CCO)cc1 (stereo unspecified)	11*	0	2	13	4	-10	-5
COc1cc(C(N)=O)ccc1OCc1ccccc1	11*	-1	4	3	7	-7	-2
CCOC(=O)c1cc(=O)c2c([N+](=O)[O-])ccc(OC)c2o1	5	-1	6	5	9.6*	-5	-3
CN(CCc1ccccc1)C(=O)c1ccc(NC(=O)Cc2ccc(NC(=O)C3CCN(C(=O)C4CC4)CC3)cc2)cc1	0	0	-1	-14	-1	nt	nt
CC1(C)N([O-])C(c2ccccc2)=C[N+](=O)C1(C)C	9	0	1	-8	10*	-5	0
C[C@@H](NC(=O)c1nc[nH]c1C(=O)NCCCCCNC(=O)OC(C)(C)C)c1ccccc1	0	1	-1	2	1	nt	nt
COC(=O)c1ccc(NC(=O)Cn2c(-c3nonc3N)nc3ccccc32)cc1	-9	1	-5	-15	-5	nt	nt
CCn1c(-c2csc3c2CCCC3)n[nH]c1=S	-3	0	-6	18	6	nt	nt
CC(=O)Nc1cccc(CP(=O)(c2ccccc2)c2ccccc2)c1	-1	0	0	7	13*	1	3
COc1ccc(CN2CCC(C(N)=O)CC2)cc1OCc1ccccc1	-5	0	-8	-5	4	nt	nt
SMILES	PLC-beta3 inh	KLK7 zymogen act	ADAM17 inh	ADAM10 inh	PLCg1 inh	PLCg1 ctr	PLCbeta3 conf
CCc1ccc(C(=O)NNc2cc(Cl)ccc2Cl)cc1	-2	0	3	8	10.0*	-11	-1
O=C(Nc1nnc(C2CCCCC2)s1)c1ccc(Br)s1	1	0	-2	0	2	nt	nt
O=C(COC(=O)c1ccccn1)Nc1ccc(S(=O)(=O)N2CCOCC2)cc1	0	0	-5	-6	1	nt	nt
COc1cccc(-n2c(SCC(N)=O)nnc2-c2ccncc2)c1	5	1	-2	0	1	nt	nt
CCC1S/C(=N/N=C/c2cccs2)NC1=O (stereo unspecified)	2	0	-3	4	15*	3	-2
CCn1nc(C)c(NC(=O)CSc2nnc(-c3ccco3)n2C)c1C	11*	0	5	12	7	-2	2
COc1cc(C(=O)NCC2(N(C)C)CCCCC2)ccc1OCc1ccccc1	7	0	3	3	13*	0	3
O=c1n(Cc2ccc(Cl)cc2)c2sc3c(c2c2ncnn12)CCCC3	2	1	-4	-9	-1	nt	nt
CCN1C(=O)c2ccccc2S(=O)c2ccc(C(=O)N3CCCCCC3)cc21 (stereo unspecified)	11*	0	-1	11	6	-6	-4
Cc1ccc(C(C)C)cc1OCC(=O)NCCCn1ccnc1	3	1	-3	2	3	nt	nt
COC(=O)c1ccc(-c2ccc([C@H]3[C@H]4C=CC[C@@H](C)[C@@H]4C(=O)N3Cc3ccccc3)c(F)c2)cc1	0	0	-3	4	0	nt	nt
Cc1ccc2c(CSc3nncn3C)cc(=O)oc2c1C	5	0	2	-2	11*	-9	-1
Cc1ccc(-n2nc3c(=O)n(CCCC(=O)NCc4ccccc4F)nc(C)c3c2C)cc1	-9	0	-6	-2	1	nt	nt
COc1ccc2c(C)c(Cl)c(=O)oc2c1	-306	7	i	i	-264	nt	nt
COc1ccc(C(C#N)=C2C=CC(=NO)C=C2)cc1	-10	0	1	-8	0	nt	nt
CC(NC(=O)Nc1nnc(C(F)(F)F)s1)N1C(=O)C2C3C=CC(C3)C2C1=O (stereo unspecified)	1	-1	0	8	4	nt	nt
O=S(=O)(O)c1cc(Cl)cc(N=Nc2ccc(O)cc2O)c1O	-6	1	4	8	13*	-152	-151
COc1ccc(C(=O)N2CCCC(Nc3ccc(C)c(C)c3)C2)cc1F (stereo unspecified)	-9	1	1	1	-4	nt	nt
CCOC(=O)N1CCC(N2Cc3cccc(C(=O)O)c3C2=O)CC1	-5	0	-4	-5	1	nt	nt

From PubChem
